Bioassay records deposited in PubChem by National Center for Advancing Translational Sciences (NCATS).
Rab9 promoter act: activators of Rab9 promoter; AID 485297; Huh7 Rab9 promoter-luciferase reporter, luminescence, 24 h; 2.8% of 320,000 active; Potency, µM (highest dose often 9.22 µM), without a hit: top-dose activation, negative = inhibition, usual class: activators; also: % of control where 0% means no effect; nearly all actives have a fitted effect of over 60% in size
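Quantitative HTS format; Huh7 Rab9-luciferase reporter cells (1500/well) receive compound 2 h post-plating, incubate 24 h at 37 °C, then get luciferase reagent for 10 min before luminescence reading.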
KinaseGlo FLuc: blocks Kinase-Glo luciferase, a counter-screen artifact. Potency, µM (doses to about 38.3 µM), for the others: at the highest dose activity change, negative = inhibition, actives largely listed as inhibitors. Q27757. Kinase-Glo luciferase, ATP luminescence, 8 min. 0.28% of 200,000 active; also: % is scaled to controls: 0 for no effect and ±100 for the full control effect; nearly all actives have a fitted effect of over 60% in size
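Compounds were added to a substrate mix at pH 7.2 (50 mM imidazole, 10 uM ATP, within the enzyme's linear range), followed by Kinase-Glo detection reagent; luminescence was measured after 8 minutes at ambient temperature.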
NPC1 prom act: NPC1 promoter activation | Huh7 NPC1 promoter luciferase reporter, 24 h | Potency, µM (titrated, usually from 9.22 µM), for the others: top-dose activation, hits mostly activators | 2.4% of 320,000 active | AID 485313; also: % of control where 0% means no effect; nearly all actives have a fitted effect of over 60% in size
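Quantitative HTS used a cell-based reporter: Huh7 cells stably bearing the NPC1 promoter upstream of luciferase were treated with compounds for 24 h, and promoter activation was read as luminescence.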
SMN2 splice enh: increases expression of the SMN2 splice variant; HEK293 SMN2-luciferase splicing reporter, luminescence, 30-36 h; Potency, µM (series often up to 46.1 µM), for the others: at the top dose activity change, positive = activation, hits mostly activators; 2.8% of 210,000 active; AID 1458; also: % of control where 0% means no effect; nearly all actives have a fitted effect of over 55% in size
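HEK293 cells carry an SMN2 […]–luciferase reporter in which exon 7 inclusion puts luciferase in frame. Cells were plated 10-12 h before compound addition, then incubated 30-36 h at 37C. ONE-Glo luminescence was read; sodium butyrate at 4.5 mM final served as control.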
FLuc counter: inhibits or activates purified firefly luciferase, miR-21 counter-screen; P08659; purified FLuc, Km substrates, luminescence inhibition; Potency, µM (series often up to 57.5 µM), for inactives: top-dose activity change, negative = inhibition, usual class: inhibitors; 6.9% of 360,000 active;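 also: plate controls were vehicle for no effect and reference inhibitor for full effect; nearly all actives have a fitted effect of over 55% in size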
Target sequence (P08659 whole entry, looked up): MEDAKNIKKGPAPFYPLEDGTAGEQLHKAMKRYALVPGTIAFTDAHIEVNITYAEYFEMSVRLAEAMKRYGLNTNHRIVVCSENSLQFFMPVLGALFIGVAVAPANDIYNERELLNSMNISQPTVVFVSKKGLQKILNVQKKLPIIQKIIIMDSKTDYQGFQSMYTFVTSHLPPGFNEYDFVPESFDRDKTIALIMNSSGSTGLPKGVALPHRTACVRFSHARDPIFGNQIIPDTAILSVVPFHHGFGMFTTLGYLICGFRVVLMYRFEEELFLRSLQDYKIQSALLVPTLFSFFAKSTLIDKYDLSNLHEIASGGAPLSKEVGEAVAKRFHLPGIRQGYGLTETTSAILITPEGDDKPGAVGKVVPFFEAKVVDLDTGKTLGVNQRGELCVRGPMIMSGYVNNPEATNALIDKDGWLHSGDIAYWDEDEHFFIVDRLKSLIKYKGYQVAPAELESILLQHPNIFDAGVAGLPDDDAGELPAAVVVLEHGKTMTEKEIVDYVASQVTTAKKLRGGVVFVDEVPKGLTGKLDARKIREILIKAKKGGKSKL
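Purified P. pyralis luciferase (10nM final) with 10uM D-luciferin and 10uM ATP (Km levels) in 50mM Tris acetate pH 7.5, 10mM Mg acetate, 0.01% Tween-20, 0.05% BSA; qHTS 6-point titration, ~60 µM downward; luminescence read.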
ELG1 genotoxic: inducers of genotoxicity in HEK293T ELG1-luciferase cells. HEK293T ELG1-luciferase reporter, luminescence, 16 h. Potency, µM (titrated, usually from 46 µM), for the others: top-dose activity change, positive = activation, usual class: activators. 1.3% of 330,000 active. AID 504466; also: % of control where 0% means no effect; nearly all actives have a fitted effect of over 60% in size
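After overnight (16 hr) compound treatment at 37 °C, ELG1-luciferase HEK293T cells were lysed with ONE-Glo; luminescence quantified 30 min later at room temperature.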
Numbers without * were called inactive; ? = inconclusive; nt = no result shown; [ ] = remark or other dose. Rows were chosen to be rich in hits. Some 7.5% of all compounds tested hit in one or more screens of this group. Calls follow the shape of the dose curve; as a rule, active = well fitted curve in the direction sought with a large enough effect; inconclusive = small, poorly fitted or top-dose-only effect, or another doubt; inactive = no such curve, though single readings can be large; an effect the other way counts as inactive or inconclusive. Potency is read from the fitted curve at half-maximal effect.

SMILES | Rab9 promoter act | KinaseGlo FLuc | NPC1 prom act | SMN2 splice enh | FLuc counter | ELG1 genotoxic
CCC(C)c1ccc2oc(-c3ccc(NC(=O)Cn4cnc5c(=O)n(C)c(=O)n(C)c54)cc3)nc2c1 (stereo not given) | ? | 2% | 23% | -48% | 12µM* | 7%
Cc1cc(=O)[nH]c2nnc(SCc3cccc(C(F)(F)F)c3)n12 | nt | nt | nt | nt | 5% | nt
O=C(O)c1cccc(NC(=O)c2ccccc2NC(=O)c2ccccc2F)c1 | 13% | nt | -2% | nt | 11µM* | 0%
Nc1ncnc2c1C1(CCCCC1)Cc1ccccc1-2 | -3% | -2% | 0% | -33% | 1% | -5%
O=C(c1cc(-c2ccncc2)nc2ccccc12)N1CCN(c2ncccn2)CC1 | nt | nt | nt | nt | nt | -5%
COC(=O)c1c(NC(C)=O)c2c3c(sc2n1Cc1cc(C)ccc1C)CCCC3 | nt | nt | nt | nt | -6% | nt
COc1ccc2c(c1)CC(C(=O)Nc1ccc(Br)c(C)c1)CO2 (stereo not given) | nt | nt | nt | nt | -1% | nt
O=C(Oc1ccccc1C(=O)Nc1ccccc1)c1ccccc1Br | 19% | 2% | -4% | 23% | 17µM* | ?
CC1CCc2c(sc(NC(=O)c3ccccc3C(=O)O)c2C#N)C1 (stereo not given) | ? | 1% | ? | nt | 21µM* | ?
Cc1cc(C)c2nc(-c3ccccn3)cc(C(=O)NCc3cc(C)n(C)n3)c2c1 | -4% | -2% | -1% | 13% | -7% | ?
Clc1ccccc1N/N=C/c1ccc2c(c1)OCO2 | 2.8µM* | -25% | 2.8µM* | 20µM* | 11µM* | ?
COc1ccccc1NC(=O)Cn1nnc(C(=O)Nc2ccccc2Br)c1N | nt | nt | nt | nt | -2% | nt
Cc1ccccc1Nc1nc(-c2sc(NC(=O)c3ccco3)nc2C)cs1 | 1% | -1% | 0% | -6% | ? | -2%
O=C1CCCC2[C@@H]3CCC[N@+]4([O-])CCC[C@H](CN12)C34 (stereo not given in full) | nt | 0% | nt | 8% | nt | nt
CN1CCN(C(=O)/C=C\c2ccc(Cl)cc2)CC1 | -2% | -1% | 1% | 9% | -12% | 5%
O=C(NCC1CCCO1)c1ccc2c3n(nc2c1)-c1ccccc1CO3 (stereo not given) | 1.1µM* | nt | 1µM* | nt | 4.8µM* | ?
CCOC(=O)N1CCC(Nc2cc(C)nc3c(-c4ccccc4OC)c(C)nn23)CC1 | -3% | 0% | -6% | -30% | -1% | 12%
CCOc1cc(/C=C2\C(=O)ON=C2c2ccccc2)cc(Br)c1O | -7% | nt | -12% | nt | 9.5µM* | ?
O=c1c2ccccc2sn1-c1cc(S(=O)(=O)N2CCOCC2)ccc1N1CCCC1 | -2% | -3% | 12% | 14% | 5.4µM* | -1%
Cc1nn2c(=O)cc(COC(=O)c3c(F)cccc3Cl)nc2s1 | 4µM* | nt | 4µM* | nt | ? | ?
CCS(=O)(=O)c1nc(S(=O)(=O)c2ccc(C)cc2)c(N2CCC3(CC2)OCCO3)s1 | 0% | nt | 2% | nt | 2% | -1%
Cc1nn2c(nc1=O)SCC(c1ccccc1)=N2 | 3.5µM* | -1% | 2.2µM* | ? | 3% | ?
COc1cccc(C(=O)Nc2ccc(F)c(F)c2F)c1 | ? | -7% | ? | ? | 17µM* | ?
FC(F)(F)c1ccc(-c2noc(-c3ccccc3Br)n2)cc1 | nt | nt | nt | nt | 11µM* | nt
Cc1nn(-c2ccccc2)c(NC(=O)c2cccs2)c(-c2ccccc2Cl)c1=O | -10% | nt | 1% | nt | -2% | 0%
SMILES | Rab9 promoter act | KinaseGlo FLuc | NPC1 prom act | SMN2 splice enh | FLuc counter | ELG1 genotoxic
COc1cc(-c2nc3ccccc3s2)ccc1O | ? | -13% | 6% | ? | 8.5µM* | ?
Cc1ccc(C2=Nc3ccccc3N=C(c3ccc(F)cc3)C2)c(O)c1 | nt | nt | nt | 11% | -2% | nt
Cc1ccc(C(=O)C(C)OC(=O)c2ccccc2[N+](=O)[O-])cc1 (stereo not given) | 1.6µM* | 1% | 0.89µM* | 13µM* | 1.1µM* | 7.3µM*
CC(C)(C)NC(=O)N1CCN(c2nc(-c3ccccc3)ns2)CC1 | 3.5µM* | nt | ? | nt | -55% | 14%
CC(C)C(NS(=O)(=O)c1ccc2c(c1)oc(=O)n2C)C(=O)NCCc1ccc(Cl)cc1 (stereo not given) | nt | nt | nt | 6% | 0% | nt
COc1ccc(NC(=O)C2=Cc3cccc(OC)c3OC2)cc1 | 2.5µM* | 0% | 2.8µM* | 13µM* | 5.4µM* | ?
CCC(C(=O)OC(C)C)c1ccc2ccccc2c1 (stereo not given) | -2% | nt | -2% | nt | 3% | 0%
CCOc1cc(/C=C2/C(=O)ON=C2C)cc(Br)c1O | -10% | nt | -6% | nt | 21µM* | 2%
CC(C)Sc1ncnc2c1oc1ccccc12 | 17% | -2% | 4% | 10% | 24µM* | 3%
N#C/C(=C(/O)c1ccc2c(c1)OCO2)c1nc2cc(C(F)(F)F)ccc2s1 | -3% | nt | -5% | nt | 17µM* | -8%
CCCCC(=O)Nc1cccc(NC(=O)c2cccc(Br)c2)c1 | -13% | -1% | -7% | 10% | -17% | -13%
O=C(Nc1ccc2ccccc2n1)c1ccccc1 | 0.89µM* | nt | 2.2µM* | nt | 2.4µM* | ?
Cc1cc(Cl)c2oc(C(=O)N3CCN(c4cccc(C)n4)CC3)c(C)c2c1 | ? | nt | 3.5µM* | nt | 15µM* | ?
N[C@@H](Cc1cc(I)c(Oc2ccc(O)cc2)c(I)c1)C(=O)O | nt | nt | nt | 0% | nt | nt
CCCCC(=O)Nc1cccc(C(=O)Nc2ccccc2C(=O)O)c1 | 4% | -4% | -2% | nt | 17µM* | -4%
NC(=O)c1cccnc1Nc1cccc([N+](=O)[O-])c1 | 1.8µM* | 1% | 4µM* | nt | 15µM* | ?
O=C(N/N=C/c1cccnc1)c1cccs1 | 18% | nt | 3% | nt | ? | 6%
COC(=O)c1ccccc1S(=O)(=O)N1CCc2nc(COc3ccccc3)c3c(c2C1)CO[C@@H](C)C3 | nt | -7%[7.66 µM] | nt | -7%[9.22 µM] | nt | nt
O=C(O)COc1ccc2occ(C(=O)c3ccccc3)c2c1 | -8% | -5% | -3% | 9% | ? | -1%
N/C(=N\OC(=O)c1ccccc1Cl)c1ccc(Cl)cc1 | ? | -3% | 20% | 16µM* | 1.3µM* | 2.6µM*
COc1cc(OC)cc(-c2nc(-c3ccc4c(c3)[nH]c(=O)n4C)no2)c1 | nt | nt | nt | nt | -2% | nt
